Test results published in PubChem BioAssay AID463173 (ICCB-Longwood Screening Facility, Harvard Medical School, 2010).
Out of some 52,000 compounds screened, about 4,300 (8.3%) were called active. This excerpt belongs to a sample that is enriched for actives. A number with no mark means an inactive call. Cut-off read from the data, not from the text of the source: active = survival mostly below about 52% (no sharp cut-off); inactive = mostly above about 56%.

Tested on: DeltatarO mutant
Test: S. aureus survival, RN4220 and DeltatarO strains – OD600, teichoic acid synthesis inhibitors, primary screen (AID 463173)
Settings: S. aureus RN4220 wild type/DeltatarO growth, OD600, 18 h, hits give low values, screened at 18.75 µg/mL (by protocol)

Q: `CC(C)NC(=O)C1CCN(c2nc3ccccc3nc2C(F)(F)F)CC1` was tested. Which survival did it give?
A: 101%

Q: How did the survival turn out when `O=C(NCc1cccc(F)c1)c1ccc2nc(CCc3ccccc3)oc2c1` was run?
A: 79%

Q: How did the survival turn out when `Cc1cccc(NC(=O)COc2ccc3oc4c(c3c2)CCCC4)c1` was run?
A: 40% (active)

Q: For `COc1ccc(NC(=O)C2=C(C)Nc3nc(SCc4ccccc4C)nn3C2c2ccc(Br)cc2)cc1` (stereo unspecified), which survival is on record?
A: 80%

Q: How did the survival turn out when `Cc1ccc2c(c1)sc1nc(=O)n(-c3ccc(Cl)cc3)c(=O)n12` was run?
A: 59%

Q: For `COc1cc2c(=O)n(Cc3ccccc3Cl)c(=O)n(CC(=O)Nc3ccc(C)c(C)c3)c2cc1OC`, which survival is on record?
A: 83%

Q: How did the survival turn out when `CC1CCc2c(sc(NC(=S)NC(=O)c3ccn(C)n3)c2C(N)=O)C1` (stereo unspecified) was run?
A: 99%

Q: For `COC(=O)CSc1nnc(-c2ccccc2)n1C`, which survival is on record?
A: 97%

Q: How did the survival turn out when `CCCOc1ccc(-c2cc(C(F)(F)F)c(C#N)c(SCCC(=O)O)n2)cc1` was run?
A: 29% (active)

Q: How did the survival turn out when `Cc1ccc(C)c(CSc2nc(-c3ccccc3F)nc3c2Cc2c(CO)cnc(C)c2O3)c1` was run?
A: 108%

Q: For `Cc1ccccc1C(=O)Nc1sc2c(c1C(=O)O)CCC(C(C)(C)C)C2` (stereo unspecified), which survival is on record?
A: -2% (active)

Q: `COc1ccccc1C(=O)Nc1ccc(NC(=O)c2cccs2)cc1` was tested. Which survival did it give?
A: 51%

Q: How did the survival turn out when `COc1ccc(N2CCN(CCN3CCCCC3)CC2)cc1` was run?
A: 83%

Q: Which survival does the source give for `CC1CCCCN1C(=O)CSc1nnc2c3ccccc3n(CC(=O)O)c2n1` (stereo unspecified) here?
A: 97%

Q: With `Cc1cccc(-n2nnc(-c3nc(-c4cccs4)no3)c2N)c1C` as the compound, how does the survival read?
A: 60%

Q: `CCn1c2ccccc2c2cc(CN3CCN(Cc4ccc(Cl)cc4)CC3)ccc21` was tested. Which survival did it give?
A: -1% (active)

Q: `O=C(Nc1ccccc1C(F)(F)F)c1noc2c1CCCC2` was tested. Which survival did it give?
A: 63%

Q: `N=c1n(CCO)c2ccccc2n1Cc1ccccc1F` was tested. Which survival did it give?
A: 47% (active)

Q: For `Cc1ccc(NC(=O)c2oc3ccccc3c2NC(=O)C2CCCCC2)cc1`, which survival is on record?
A: 2% (active)

Q: For `Cc1ccc(C(=O)c2oc3ccccc3c2NC(=O)Cc2ccccc2)cc1`, which survival is on record?
A: 50%

Q: `CCOC(=O)c1[nH]c2c(c1Cc1ccccc1)C(=O)CC(c1ccccc1)C2` (stereo unspecified) was tested. Which survival did it give?
A: 64%

Q: Which survival does the source give for `CCc1c(C)sc2c1CCN(C(=O)Nc1ccccc1C(=O)OC)C2c1ccc(OC)cc1` (stereo unspecified) here?
A: 92%

Q: Which survival does the source give for `O=C(c1ccccc1)N1CCN(Cc2ccccc2)CC1` here?
A: 72%

Q: `CCc1ccc(NC(=O)C2CCCN2S(=O)(=O)c2ccc3nc(-c4ccccc4)[nH]c3c2)cc1` (stereo unspecified) was tested. Which survival did it give?
A: 82%

Q: `COC(=O)C1C(=O)C2=C(CC1C)Nc1ccccc1NC2c1ccc(N(C)C)cc1` (stereo unspecified) was tested. Which survival did it give?
A: 79%

Q: `CCc1ccccc1NC(=O)c1cc(S(=O)(=O)N2CCc3ccccc32)ccc1F` was tested. Which survival did it give?
A: 95%

Q: For `CCn1c(=O)c2sccc2n2c(CCC(=O)Nc3ccc(OC)c(Cl)c3)nnc12`, which survival is on record?
A: 89%

Q: `COc1ccc(Br)cc1C1Sc2ccccc2NC2=C1C(=O)c1ccccc12` (stereo unspecified) was tested. Which survival did it give?
A: 31% (active)

Q: For `CCOc1ccc(-n2c(SCC(=O)NC3CCCC3)nnc2-c2ccoc2C)cc1`, which survival is on record?
A: 92%

Q: For `CCc1cccc(C)c1NC(=O)Cn1ccn(Cc2ccc(Cl)cc2)c(=O)c1=O`, which survival is on record?
A: 41% (active)

Q: With `Cc1ccc2occ(CC(=O)N(Cc3ccc(C(C)C)cc3)C3CCS(=O)(=O)C3)c2c1` (stereo unspecified) as the compound, how does the survival read?
A: 66%

Q: How did the survival turn out when `COc1ccc(OC)c(NC(=O)c2ccc(-c3nc(COc4ccccc4)c(C)o3)cc2)c1` was run?
A: 62%

Q: With `CCN1CCc2c(sc(NC(=O)c3ccc(S(=O)(=O)N(C)C4CCCCC4)cc3)c2C(N)=O)C1` as the compound, how does the survival read?
A: 80%

Q: With `O=C(NCCc1ccccc1)c1ccc2c(c1)N(Cc1ccccc1Cl)C(=O)c1ccccc1S2` as the compound, how does the survival read?
A: 94%

Q: For `Cc1ccc(NC(=O)Cn2c(=O)n(CCCCC(=O)NCc3ccc4c(c3)OCO4)c(=O)c3ccccc32)cc1`, which survival is on record?
A: 72%

Q: With `COc1cc(C(=O)Nc2ccc3nn(-c4ccc(F)cc4)nc3c2)cc(OC)c1OC` as the compound, how does the survival read?
A: 45% (active)

Q: With `O=c1oc2cc(O)ccc2cc1-c1nnc(Nc2ccccc2F)s1` as the compound, how does the survival read?
A: 59%

Q: Which survival does the source give for `O=C(c1ccccc1Cl)N1CCN(CCc2ccccn2)CC1` here?
A: 52%

Q: With `O=C(COc1ccccc1[N+](=O)[O-])Nc1ccc(-c2nc3ccccc3s2)cc1` as the compound, how does the survival read?
A: 63%

Q: With `CCOc1ccc(N2CC(NC(=O)c3ccc(Cl)cc3)CC2=O)cc1` (stereo unspecified) as the compound, how does the survival read?
A: 73%

Q: `Cc1cccc(C(=O)Nc2c(-c3ccc(F)cc3)nc3ccccn23)c1` was tested. Which survival did it give?
A: 91%

Q: `CCOC(=O)c1c(NC(=O)CSc2cn(CCNC(=O)c3ccccc3OC)c3ccccc23)sc2c1CCC2` was tested. Which survival did it give?
A: 141%

Q: With `COc1cccc(N2C(=O)N(CC(=O)NCc3cccc(OC)c3OC)c3ccccc3S2(=O)=O)c1` as the compound, how does the survival read?
A: 95%

Q: With `CCn1cc(S(=O)(=O)c2cccc(C)c2)c(=O)c2cc(F)c(N3CCN(c4ccccc4)CC3)cc21` as the compound, how does the survival read?
A: 84%

Q: How did the survival turn out when `Cc1nc(N)sc1C(C)(C)C` was run?
A: 86%

Q: Which survival does the source give for `COc1ccccc1N1CCN(CCCNC(=O)Cn2ncc3c([nH]c4ccccc43)c2=O)CC1` here?
A: 55%

Q: For `COc1ccc(NC(=O)CSc2n[nH]c(-c3ccccc3)n2)cc1Cl`, which survival is on record?
A: 88%

Q: `O=C(NC1CC(=O)N(c2cccc(F)c2)C1)c1ccc(Br)o1` (stereo unspecified) was tested. Which survival did it give?
A: 101%

Q: `CCc1ccc(S(=O)(=O)c2nnn3c2nc(N2CCCC(C)C2)c2cc(Cl)ccc23)cc1` (stereo unspecified) was tested. Which survival did it give?
A: 63%

Q: For `CC(=O)Nc1ccc(NC(=O)CCc2c(C)nc3c(c(C)nn3-c3ccccc3)c2C)cc1`, which survival is on record?
A: 107%

Q: With `COc1ccc(CNc2ccc(C)c(C)c2)c(OC)c1OC` as the compound, how does the survival read?
A: 93%

Q: With `COc1ccc(-c2cc(=O)oc3c4c(ccc23)OCN(Cc2cccc(OC)c2)C4)cc1` as the compound, how does the survival read?
A: 38% (active)

Q: For `CCOc1ccc(NC(=O)CC2C(=O)N(c3cccc(C)c3)C(=O)N2Cc2ccco2)cc1` (stereo unspecified), which survival is on record?
A: 83%

Q: With `CCOc1ccccc1NC(=O)C1=C(C)Nc2ncnn2C1c1sccc1C` (stereo unspecified) as the compound, how does the survival read?
A: 92%

Q: For `CCCC(C(=O)NC1CCCC1)N(C(=O)Cn1nnc(-c2ccc(C)o2)n1)c1ccccc1` (stereo unspecified), which survival is on record?
A: 89%

Q: For `CN1CCN(C(c2ccc(F)cc2)c2sc3nc(-c4ccco4)nn3c2O)CC1` (stereo unspecified), which survival is on record?
A: 79%

Q: `Cc1ccc(CNC(=O)Cc2csc3ccccc23)cc1` was tested. Which survival did it give?
A: 93%

Q: For `Clc1ccc(CCNC(c2cccc(Cl)c2)c2nnc(-c3ccccc3)o2)cc1` (stereo unspecified), which survival is on record?
A: 11% (active)

Q: For `COc1ccccc1NC(=O)c1cccc(S(=O)(=O)N2CCCCCC2)c1`, which survival is on record?
A: 40% (active)

Q: How did the survival turn out when `COc1cc(Cl)c(NC(=O)CN(C)S(=O)(=O)c2ccc3c(c2)CCCC(=O)N3)c(OC)c1` was run?
A: 83%

Q: With `Cc1ccc(NC(=O)C2CCC(CNS(=O)(=O)c3cccc4nsnc34)CC2)c(Cl)c1` (stereo unspecified) as the compound, how does the survival read?
A: 47% (active)
